Assay results from PubChem BioAssay (NCI).
This is part of a sample that, as a whole, favours compounds with a hit. Of some 83,000 tested, about 20% had one in any assay.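 Results are percent growth after 48 hours of single-concentration exposure. 100 means growth as in untreated cells, lower positive values show inhibition; negative values down to -100 show cell death.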 Activity calls are given as the source filed them. The calls were made as follows: active = growth percent below 10; inactive = the rest.

Each molecule was assayed on BT-549 breast (assay: NCI-60 one-dose screen, 48 h (100 = growth as untreated, 0 = no growth, -100 = all killed)). Details: 10 µM unless noted.

SMILES | growth
CC(=O)/C(Br)=C/c1ccc(Br)o1 | 52.1% (inactive)
N#CC1=C(N)Oc2c(ccc3cccnc23)C1c1ccccc1 (stereo not drawn) | 51.8% (inactive)
CCCS(=O)(=O)Nc1cccc(Nc2ncnc3cc(NC(=O)CCl)ccc23)c1Cl | -68.2% (active)
COC(=O)c1nc(-c2ccc(C)cc2)oc1N1CCOCC1 | 87.1% (inactive)
Cc1ccc(S(=O)(=O)N(CCC(=O)O)c2ccccc2)cc1 | 93.2% (inactive)
Nc1ncc(-c2ccc3ncnc(N4CCc5cc(F)c(Cl)cc54)c3c2)cc1C(F)(F)F | 14.8% (inactive)
OC1CSSC1Cn1cnc2c(Nc3ccc(F)c(Cl)c3)ncnc21 (stereo not drawn) | 119% (inactive)
COc1cc2c(c(OC)c1OC)C(=O)CC(c1cccc(C(=O)Nc3ccc(Br)cc3)c1)O2 (stereo not drawn) | 34% (inactive)
